Results from PubChem BioAssay (NCATS).
“And” between values parts separate entries of the source, which are not always exact repeats. Equal entries are not always repeated. Records with an inconclusive call do not appear. The source made the active and inactive calls. Calls come from the whole dose curve; as a rule, active = well fitted inhibition curve with a large enough effect; inconclusive = small, poorly fitted or top-dose-only effect; inactive = flat fitted curve, though single readings scatter.

What was measured:
[1] = test system: CRL-7250; assay: Cytotoxic Profiling of Annotated Libraries Using Quantitative High-Throughput Screening (AID 1296008); conditions: Five cell lines viability, CellTiter-Glo ATP luminescence, 48-72 h; max response: stronger effect = lower value; for max response: % is set by controls: 0 for no effect and ±100 for the full control effect
Outline: (§1)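 Cytotoxicity was measured as CellTiter-Glo ATP luminescence, read after 10 min at room temperature. Compound treatment of the cells lasted 48 or 72 hr at 37 degrees Celsius in a qHTS format.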

[2] = test system: HEK293; assay: as above; conditions: Five cell lines viability, CellTiter-Glo ATP luminescence, 48-72 h; max response: stronger effect = lower value
Outline: as §1

[3] = test system: HaCat; assay: as above; conditions: Five cell lines viability, CellTiter-Glo ATP luminescence, 48-72 h; max response: stronger effect = lower value
Outline: as §1

[4] = test system: KB-3-1; assay: as above; conditions: Five cell lines viability, CellTiter-Glo ATP luminescence, 48-72 h; max response: stronger effect = lower value
Outline: as §1

[5] = test system: NIH3T3; assay: as above; conditions: Five cell lines viability, CellTiter-Glo ATP luminescence, 48-72 h; max response: stronger effect = lower value
Outline: as §1

[6] = test system: HACAT; assay: qHTS assay to identify novel small-molecules to repurpose for Merkel cell carcinoma treatment (AID 1296009); conditions: MCC and control cell lines, CellTiter-Glo viability, 72 h; at 44.8 µM (top of the series) unless noted
Outline: (§2)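 After compound transfer in DMSO, plates were kept 72 hr at 37 degree celsius. Luminescent ATP signal from CellTiter-Glo served as viability measure, normalized against DMSO and no-cell controls.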

[7] = test system: HEK293T; assay: as above; conditions: MCC and control cell lines, CellTiter-Glo viability, 72 h; series mostly up to 44.8 µM
Outline: as §2
Note: nearly all actives have a fitted effect of over 60% in size.

O=C(O)CCc1cc2ccoc2cc1O[C@@H]1O[C@H](CO[C@@H]2OC[C@](O)(CO)[C@H]2O)[C@@H](O)[C@H](O)[C@H]1O
inactive: max response [1] -5.99% | outcome [2] | outcome [3] | max response [4] 9.81% | max response [5] -2.27% | outcome [6] inactive [at 17.4 µM] | Potency [7]

C=C[C@](C)(CC/C=C(\C)C(=O)O)O[C@@H]1OC[C@H](O)[C@H](O)[C@H]1O
inactive: max response [1] -0.0118% | outcome [2] | outcome [3] | max response [4] 3.33% | max response [5] 2.21% | outcome [6] | Potency [7]

C=C(C)C(C)C1OC23CC4(CO2)C(CCC2C5(C)CCC(OC6OCC(O)C(OC7OC(CO)C(O)C(OC8OCC(O)C(O)C8O)C7O)C6OC6OC(CO)C(O)C6O)C(C)(C)C5CCC24C)C3C(C)(O)C1OC(C)=O (stereo unspecified)
inactive: max response [1] -0.008% | outcome [2] | outcome [3] | max response [4] 6.52% | max response [5] -2.26% | outcome [6] inactive [at 9.27 µM] | outcome [7] inactive [at 9.27 µM]

C/C=C/C1=CC2=CC(=O)C(C)(O)C(OC(=O)c3c(C)cc(O)cc3O)C2CO1 (stereo unspecified)
inactive: max response [1] 1.95% | outcome [2] | outcome [3] | max response [4] 2.68% | outcome [5] | outcome [6] | Potency [7]

CCC(C)(O)C(O)C(=O)OCc1ccc(O[C@@H]2O[C@H](CO)[C@@H](O)[C@H](O)[C@H]2O)c(OC)c1 (stereo partly specified)
inactive: max response [1] 0.769% | outcome [2] | outcome [3] | max response [4] 4.31% | outcome [5] | outcome [6] inactive [at 17.4 µM] | Potency [7]

C=C1C[C@]23C[C@H]1CC[C@H]2[C@@]12C=C[C@H](O)[C@@](C)(C(=O)O1)[C@H]2[C@@H]3C(=O)O
inactive: max response [1] -5.97% | outcome [2] | outcome [3] | outcome [4] | outcome [5] | outcome [6] | Potency [7]

COc1cc([C@H]2OC[C@@H]3[C@@H](c4ccc(O[C@@H]5O[C@H](CO)[C@@H](O)[C@H](O)[C@H]5O)c(OC)c4)OC[C@]23O)ccc1O
inactive: max response [1] -6.95% | outcome [2] | outcome [3] | max response [4] 3.2% | outcome [5] | outcome [6] inactive [at 17.4 µM] | Potency [7]

CC1(C)OC(=O)C(OCC2CC2)=C1c1ccc(S(C)(=O)=O)cc1
inactive: outcome [1] | outcome [2] | outcome [3] | outcome [4] | outcome [5] | outcome [6] | Potency [7]

Cc1cn2c(N)c(Cl)cc(C(=O)NCC3CCN(CC(C)C)CC3)c2n1
inactive: max response [1] -6.05% | outcome [2] | outcome [3] | max response [4] -3.78% | outcome [5] | outcome [6] | Potency [7]

COc1cc(/C=C/C(=O)OC2[C@H](O)CC(O)(C(=O)O)C[C@H]2O)ccc1O (stereo partly specified)
inactive: max response [1] 3.9% | outcome [2] | outcome [3] | max response [4] 0.663% | max response [5] -0.19% | outcome [6] | Potency [7]

CCCCN(CCCC)C(=O)CN1C[C@H](c2ccc3c(c2)OCO3)[C@@H](C(=O)O)[C@@H]1c1ccc(OC)cc1
inactive: max response [1] -2.69% | outcome [2] | outcome [3] | outcome [4] | max response [5] 2.42% and 5% | outcome [6] | Potency [7]

CC12CC34C=CC(=O)C(C)(CCC(=O)O)C3C(CC1C4)O2 (stereo unspecified)
inactive: outcome [1] | outcome [2] | outcome [3] | max response [4] 5.48% | outcome [5] | outcome [6] | Potency [7]

COc1cc2c(cc1OC)CN(C(=O)[C@@H](NCc1ccncc1)C(C)(C)C)CC2
inactive: outcome [1] | outcome [2] | outcome [3] | max response [4] 5.18% | outcome [5] | outcome [6] | Potency [7]

CC1(C)CC(=O)N(CCCCN2CCN(c3ncccn3)CC2)C(=O)C1
inactive: outcome [1] | outcome [2] | outcome [3] | max response [4] 4.21% | outcome [5] | outcome [6] | Potency [7]

CNC(=O)O[C@H]1COc2ccc(N3CCN(C4COC4)CC3)cc2[C@@H]1NC(=O)c1ccc(F)cc1
inactive: max response [1] -2.36% | outcome [2] | outcome [3] | outcome [4] | outcome [5] | outcome [6] | Potency [7]

O=C(O)C[C@@H](NC(=O)c1cc(-c2ccc(-c3ccncc3)cc2)cs1)c1ccccc1
inactive: max response [1] 1.97% | outcome [2] | outcome [3] | max response [4] 4.03% | max response [5] 1.34% | outcome [6] | Potency [7]

CCCC1=CC2=C(CO1)C(=O)C(C)(OC(=O)c1c(C)cc(OC)cc1O)C(O)C2 (stereo unspecified)
inactive: max response [1] -27.1% | outcome [2] | outcome [3] | max response [4] 0.111% | outcome [5] | outcome [6] inactive [at 17.4 µM] | Potency [7]

C/C=C1/[C@H](O[C@@H]2O[C@H](CO)[C@@H](O)[C@H](O)[C@H]2O)OC=C(C(=O)OC)[C@H]1CC(=O)O[C@@H]1O[C@H](CO)[C@@H](O)[C@H](O)[C@H]1O
inactive: outcome [1] | outcome [2] | outcome [3] | outcome [4] | max response [5] 4.1% | outcome [6] inactive [at 17.4 µM] | Potency [7]
